Experimental findings from PubChem BioAssay (NCI) are described below.

The panel holds about 83,000 compounds, 20% with a hit somewhere; the sample as a whole holds those more often.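 Plates (96-well) were seeded with cells, treated with compound at one concentration, and incubated for 48 hours before percent growth was determined.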 Unmarked numbers belong to inactive results. Calls of active or inactive are those of the source. How the source made its calls: active means growth percent below 10; inactive means the rest.

The assay deals with MALME-3M melanoma. The assay can be described thus: NCI-60 one-dose screen, 48 h (100 = growth as untreated, 0 = no growth, -100 = all killed). To be noted: 10 µM unless noted.
For the compound `Cc1nc2cncc(C#Cc3cncc(C(=O)Nc4ccc(CN5CCN(C)CC5)c(C(F)(F)F)c4)c3)c2nc1C`, the growth was -38.8% (active).

Regarding `CCN(CC)CCC(CNc1c2ccc(Cl)cc2nc2ccc(OC)cc12)c1ccccc1` (stereo not drawn), the growth was -85.1% (active).

As for `Cc1csc(NC(c2ccc(Br)cc2)c2c(C)nc3ccccn23)n1` (stereo not drawn), the growth is 88.4%.

For `O=C(NCCCNc1nccc(-n2ccc3cccnc32)n1)c1c(F)cccc1F`, the growth is 106%.

As to `COc1ccc(/C=C\c2cc(OC)c(OC)c(OC)c2)cc1OC(=O)c1cccc(Cn2cc(CCOC(=O)c3cccc(Cn4nnc5c4C(=O)c4ccccc4C5=O)c3)nn2)c1`, the growth is 41.5%.

Consider `O=C(Nc1ccc(NCCN2CCOCC2)nc1)c1ccc([N+](=O)[O-])cc1`, for which the growth is 105%.

As to `CCOC(=O)C1C(=O)C=C(c2ccc(OC)cc2)CC1c1sc(N(C)Cc2ccccc2)nc1Cl` (stereo not drawn), the growth is 93.4%.

In the case of `NC(=S)N/N=C(/CCN1CCCC1)CC(C1=C(O)C2=CCCCC2OC1=O)c1ccccc1` (stereo not drawn), the growth was 73%.

On to `O=C(NNC(=O)N1c2ccccc2C=Cc2ccccc21)c1ccccc1`, for which the growth is 117%.

In the case of `Cc1ccc(S(=O)(=O)n2cc(C(=O)C(=O)Nc3ccncc3)c3ccccc32)cc1`, the growth was 48.4%.

Consider `COc1ccc(C2=C(c3cc(OC)c(OC)c(OC)c3)C(=O)CC2)cc1`, for which the growth was 35.3%.

`Cn1ccc(Nc2nccc(Oc3ccc(C(=O)Nc4cccc(F)c4)c(Cl)c3)n2)c1`: the growth is 94.6%.

On to `CCOc1cc2c(Cl)ncnc2c(OCC)c1OCC`, for which the growth was 83.8%.
